Screens from PubChem.
Pf growth 96h: P. falciparum growth inhibition at 96 hour, primary screen for plastid delayed-death inhibitors | P. falciparum luciferase reporter growth, 96 h | Potency, µM (titrated, usually from 28.7 µM), inactives show at the highest dose activity change, negative = inhibition, most hits filed as inhibitors | 6.9% of 320,000 active | AID 504834; active means well fitted inhibition curve with a large enough effect; inconclusive means small, poorly fitted or top-dose-only effect, or another doubt; inactive means no such curve, though single readings can be large or run the other way; further: potency means the concentration at half of the fitted maximal effect; on the % scale 0 is the no-effect control and ±100 the full control effect
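P. falciparum expressing integrated firefly luciferase, in erythrocytes at 2% hematocrit, 0.05% parasitemia, incubated with compounds 96 h at 37 C, 5% CO2. Growth inhibition read as loss of luminescence; two-generation exposure targets delayed-death apicoplast inhibitors.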
CHX counter: counter-screen for Shiga toxin inhibitors: cycloheximide protein synthesis inhibition | cell reporter, cycloheximide protein synthesis inhibition counterscreen | max response, % | 12% of 300,000 active; in the data active means max response mostly above about 13%, no sharp cut-off; inactive means mostly below about 14%; further: read at 38.3 µM for the half of the compounds with a filed dose; 0% is about no effect
SARS PLP yeast: inhibitors of SARS-CoV papain-like protease in yeast; S. cerevisiae expressing SARS-CoV PLpro, growth rescue; Potency, µM (doses to about 32.9 µM), without a hit: top-dose activity, positive = growth rescue, usual class: activators; 0.19% of 330,000 active; AID 485353; further: potency means the concentration at half of the fitted maximal effect; 0% is about no effect; nearly all actives have a fitted effect of over 55% in size
Pf growth 48h: P. falciparum growth inhibition at 48 hours (one generation) | P. falciparum luciferase growth in erythrocytes, 48 h | Potency, µM (doses to about 28.7 µM), inactives show top-dose activity change, negative = inhibition, hits mostly inhibitors | 5.9% of 310,000 active; active means well fitted inhibition curve with a large enough effect; inconclusive means small, poorly fitted or top-dose-only effect, or another doubt; inactive means no such curve, though single readings can be large or run the other way; further: potency means the concentration at half of the fitted maximal effect; on the % scale 0 is the no-effect control and ±100 the full control effect
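Growth was read as firefly luciferase luminescence after a 48 h, 37 C, 5% CO2 exposure of compounds to reporter-bearing P. falciparum cultures (0.1% parasitemia, 2% hematocrit final) in Albumax-supplemented RPMI 1640.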
Shiga inhibitor: Shiga toxin inhibition. Vero cells, Shiga toxin protein synthesis inhibition reporter. inhibition, % at 38.7 µM. 9.2% of 290,000 active. AID 2315; in the data active means inhibition mostly above about 28%, no sharp cut-off; inactive means mostly below about 43%; further: 0% is about no effect
NS1 function inh: inhibitors of influenza NS1 protein function; Potency, µM (highest dose often 46.1 µM), for inactives: at the top dose activity, positive = more growth; 0.4% of 270,000 active; further: potency means the concentration at half of the fitted maximal effect; actives are rising curves; nearly all actives have a fitted effect of over 50% in size
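Growth recovery, yeast-based: influenza A NS1 expressed in S. cerevisiae causes slow growth, and suppressors are detected by OD600. The parent strain without NS1 is used as positive control.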
NS1 inh valid: validation of influenza NS1 protein function inhibitors. influenza NS1 function cell assay, 15-point titration. activity change, negative = inhibition, % at 32.9 µM. shares compounds with NS1 function inh. 1,400 tested, under 10 active; further: 0% is about no effect
Flu PR8 replic: reduces influenza A/PR/8/34 replication in MDCK cells. shares compounds with NS1 function inh. MDCK infected influenza A/PR/8/34, virus titer TCID50; active compounds read low. 30% of 95 active. virus titer (log TCID50), log10 TCID50 at 5 µM. AID 504647; call rule not given here
Starred values were filed as active, the others as inactive; i = inactive; ? = inconclusive; / = not tested or not shown; [ ] = dose if it differs, or a comment. This is a sample that favours compounds with a hit; in the whole collection about 21% have one here. Unless noted, the call rests on the fitted dose curve.

SMILES | Pf growth 96h | CHX counter | SARS PLP yeast | Pf growth 48h | Shiga inhibitor | NS1 function inh | NS1 inh valid | others
CC(C)c1ccccc1NC(=O)Cn1c(-c2ccccc2Cl)nc2ccccc21 | -28% | 3 | 7% | -9% | 10 | 8% | /
CCN(CCO)c1nc(SC)nc2c1sc1nc(-c3ccco3)c3c(c12)CCC3 | ? | 9 | 3% | ? | -2 | ? | -1
O=[N+]([O-])c1ccc(N(c2ccccc2)c2ccccc2)cc1 | ? | -2 | -27% | ? | 4 | ? | ?
Cc1cccc(NS(=O)(=O)c2cc(OCC(N)=O)c(C)cc2Cl)c1 | -16% | -5 | ? | -12% | -8 | 1% | /
CC(NCc1ccc(S(N)(=O)=O)cc1)C(=O)N1c2ccccc2CC1C (stereo not drawn) | -16% | -2 | -1% | -5% | -4 | 7.9µM* | 3
O=C(NNc1nc(-c2ccccc2)cs1)c1cccs1 | ? | 18 | 9% | ? | 9 | 25% | /
COc1ccc(NS(=O)(=O)c2cccc(C(=O)NN=C(C)c3ccco3)c2)cc1 | / | / | 5% | / | / | / | /
COc1cc(NC(=O)N[C@@H](Cc2ccccc2)C(=O)O)cc(OC)c1 | ? | -4 | -2% | 3% | 21 | ? | 18
O=C(NCCN1C(=O)S/C(=C\c2ccc(F)cc2)C1=O)C1CCN(S(=O)(=O)c2cccs2)CC1 | -12% | 2 | 6% | 41% | 10 | ? | 2
COc1cc(/C=N/NC(=O)c2sc3nc(C)cc(C)c3c2N)ccc1O | ? | 1 | 2% | ? | 13 | ? | 5
NCCNC(=O)c1ccc(Cl)cn1 | -14% | -6 | / | -11% | -5 | / | /
CN(C)c1cc(-c2ccc(Cl)c(Cl)c2)oc(=O)c1Cl | 63% | -4 | -1% | 4% | -12 | -47% | /
N=c1c2c(n(Cc3ccc(F)cc3)c3c1CCC3)CCC2 | -8% | -1 | -1% | 0.12µM* | 9 | 1µM* | -29
CCc1cc(C(=O)NCC(c2cccs2)N2CCOCC2)sc1C (stereo not drawn) | ? | / | -1% | -4% | / | / | /
C/C(N)=C(/C#N)C(=O)CSc1n[nH]c(-c2ccccc2Br)n1 | ? | 46* | 8% | ? | 66* | 4µM* | -1
COc1cccc(-n2nnnc2SCC(=O)Nc2ccc3c(c2)OCCO3)c1 | 7% | -5 | -5% | / | -19 | 3% | /
Cc1cc(C(=O)O)cc(S(=O)(=O)Nc2ccccc2C(=O)NC(C)c2ccccc2)c1C (stereo not drawn) | 5% | -5 | 4% | 7% | 2 | 7.9µM* | 31
O=C(CCc1ccc(O)cc1)N/N=C/c1coc2ccccc2c1=O | 51% | -1 | -2% | 4% | -5 | -1% | /
COc1ccc2c(c1)nc(NCCO)n2C | -29% | 7 | 16% | 27% | 4 | 3.5µM* | -2
O=C(Nc1cccnc1)C1CCC(CNS(=O)(=O)c2cccc3nsnc23)CC1 (stereo not drawn) | -26% | 5 | -2% | ? | 9 | -10% | /
O=C(NCc1ccc(F)cc1)N[C@@H](Cc1ccccc1)C(=O)O | ? | -7 | 6% | 20% | 19 | 1µM* | 22
Cc1ccc(S(=O)(=O)c2cc3c(=O)n4ccccc4nc3n(CC3CCCO3)c2=N)cc1C (stereo not drawn) | -20% | -3 | -5% | 3% | 24 | 8.9µM* | ?
O=C(O)COc1ccccc1/C=N/NC(=O)CSc1nnc(SCc2cccc3ccccc23)s1 | -29% | 9 | -1% | 0% | 34 | 3.5µM* | -29 | Flu PR8 replic=7.5*
COc1ccc(C(=O)Nc2nc3c(s2)CCCC3)cc1S(=O)(=O)N1CCCc2ccccc21 | 10µM* | 9 | 14% | 13µM* | 41 | 13µM* | -5
COC(=O)C(NC(C)=O)(Nc1nc2ccc(C)cc2s1)C(F)(F)F (stereo not drawn) | -9% | 2 | 22% | / | -4 | 8.9µM* | -5
SMILES | Pf growth 96h | CHX counter | SARS PLP yeast | Pf growth 48h | Shiga inhibitor | NS1 function inh | NS1 inh valid | others
O=C(COC(=O)c1ccc[nH]c1=O)Nc1ccc(S(=O)(=O)N2CCCC2)cc1 | 0% | -1 | -2% | -1% | -14 | 11µM* | 3 | Flu PR8 replic=7.7
Cc1nc2ccc(NC(=O)Cc3c(F)cccc3Cl)cc2s1 | 98% | 31* | 0% | 52% | 53* | 4µM* | 4
CC1=NN(C(N)=S)C(=O)C1N=Nc1ccccc1C(=O)O (stereo not drawn) | -10% | -3 | 8% | 0% | / | ? | /
CC12CCC(C(=O)N(CSC(=S)N/N=C\c3ccccc3Cl)C1=O)C2(C)C (stereo not drawn) | ? | 0 | ? | ? | 1 | 10µM* | ? | Flu PR8 replic=6.5*
COc1ccc(C(=O)Cn2nnc(-c3ccccc3NC(=O)c3ccco3)n2)cc1 | -24% | 3 | 3% | 8.3µM* | 53 | 10µM* | 9
COC(=O)c1ccc(-n2c(C)nc(=O)c(-c3ccccc3)c2C)cc1 | -9% | -2 | 7% | ? | 15 | -2% | /
COc1ccc(NS(=O)(=O)c2cc(NC(=O)/C=C/c3cc(OC)ccc3OC)ccc2N2CCCCC2)cc1 | 2.6µM* | -1 | 0% | 4.1µM* | 26 | 10µM* | 17
Cc1ccc(N2CC(NS(=O)(=O)c3cccs3)CC2=O)cc1 (stereo not drawn) | 2% | / | 1% | -13% | / | / | /
CC(C)(C)C(=O)N1CCN(c2c(Cl)cccc2[N+](=O)[O-])CC1 | -28% | -2 | 0% | ? | 13 | -18% | /
COc1cc(Br)cc(CN2CCN(C=O)CC2)c1O | ? | 8 | 1% | -1% | -24 | 1% | /
O=C(NCc1ccccc1)c1ccc(CN2CCOCC2)cc1 | 126% | 12 | 4% | 55% | 51 | ? | -1
CC(=O)N1Cc2cc([N+](=O)[O-])ccc2Oc2ccccc21 | ? | -2 | -6% | -7% | -8 | 3% | /
CN(C)C1=NCCN1CCc1ccccc1 | 66% | / | 2% | 10% | / | / | /
CC(C)(C)N1C(=O)c2ccc(C(=O)Nc3ccc(-c4nc5ccccc5[nH]4)cc3)cc2C1=O | i | 29* | 9% | 0.52µM* | 47* | ? | 1
COc1ccc(C(=O)Nc2cc(C(F)(F)F)ccc2-n2cnc3ccccc32)cc1 | ? | -1 | 11% | ? | -3 | 2% | /
